The panel holds about 83,000 compounds, 20% with a hit somewhere; the sample as a whole holds those more often.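 Cell lines were cultured in 96-well plates, exposed to a single compound concentration, and assessed for percent growth 48 hours later.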 Values without a mark were called inactive. Calls of active or inactive are those of the source. How the source made its calls: active means growth percent below 10; inactive means the rest.
tested on: MDA-MB-468 breast; assay: NCI-60 one-dose screen, 48 h (100 = growth as untreated, 0 = no growth, -100 = all killed); details: 10 µM unless noted

| SMILES | growth |
| --- | --- |
| COc1cc(C=O)ccc1OC1OC(COC(C)=O)C(OC(C)=O)C(OC(C)=O)C1OC(C)=O (stereo not drawn) | 100% |
| COC(=O)CNS(=O)(=O)c1ccc2c(c1)Cc1cc(S(=O)(=O)NCC(=O)OC)ccc1-2 | 84.9% |
| COc1ccc(-c2nnc(SCC(=O)Nc3ccc(C(=O)/C=C/c4ccccc4)cc3)n2-c2ccccc2)cc1OC | 94.8% |
| Cc1nn(-c2ccccc2)c2ncc3c(c12)C(=O)N(Cc1ccccc1)C3=O | 77.8% |
| C=C(OC(C)=O)c1ccccc1 | 103% |
| COc1ccccc1CNCCCN1C(=O)c2ccc3c4c(ccc(c24)C1=O)C(=O)N(CCCNCCCCN)C3=O | -55.7% (active) |
| O=C(CCCOc1ccc(Br)cc1)Nc1ncc(Cc2ccc(F)cc2)s1 | 57% |
| Cc1ccc2nc(SCC(=O)Nc3ccc(-c4nc5ccccc5s4)c(Cl)c3)[nH]c2c1 | 101% |
| CCn1cc(-c2[nH]c(=S)ncc2-c2ccc(Cl)cc2)c(-c2ccc(Br)cc2)n1 | 121% |
| COc1cc(OC)c(/C=C/c2ccc3ccccc3[n+]2C)c(OC)c1 | -13.7% (active) |
| S=C(S)N1CCCC1 | 111% |
| O=C(NCCNc1cc(-c2cn(-c3ccccc3)nc2-c2cccc(O)c2)ccn1)Nc1ccc(Cl)c(C(F)(F)F)c1 | 17.5% |
| CCN(CC)C12CCCCC1(C)C(C#N)(C#N)C(C#N)=C(N)O2 (stereo not drawn) | 93.5% |
| COC(=O)[C@]12CC[C@@H](C)[C@H](C)[C@@H]1C1=CC[C@@H]3[C@@]4(C)C[C@@H](OC(C)=O)[C@H](O)[C@@](C)(COC(C)=O)[C@@H]4[C@H](O)C[C@@]3(C)[C@]1(C)CC2 | -90.2% (active) |
| COc1ccc2c(c1)c(-c1nc(-c3cn(C)c4ncccc34)cs1)cn2CCN | 16.1% |
| COc1cc2c(c(OC)c1OC)CCC(c1cccc(C(=O)Nc3ccc([N+](=O)[O-])cc3)c1)O2 (stereo not drawn) | 38.2% |
| O=C1/C(=C\C(Cl)=C/c2ccc([N+](=O)[O-])cc2)SC(=S)N1CCc1ccc(O)cc1 | -84.7% (active) |

| SMILES | growth |
| --- | --- |
| Nc1c(C(=O)Nc2cccc(C(F)(F)F)c2)sc2nc3c(cc12)CCCCC3 | -9.93% (active) |
| COc1ccc(OC)c(Nc2nnc(-c3ccc(Cl)cc3)o2)c1 | 74.2% |
| O=C(Nc1ncc(Cc2ccc(Cl)cc2)s1)C1=NCCCCN1 | 102% |
| COc1cccc(C(=O)NNc2nc(N3CCOCC3)nc(N3CCN(C(c4ccccc4)c4ccccc4)CC3)n2)c1 | 61.7% |
| Cc1ccc2c(-n3nc(C#N)c(C#N)c3N)cc(=O)[nH]c2c1 | 92.6% |
| COC(=O)c1c2c(c(C)[n+]([O-])c1C)C(=O)C=C(NCc1ccc(F)c(Cl)c1)C2=O | -70.5% (active) |
| COc1ccc(-c2cnc3ccccc3n2)cc1 | 99.7% |
| CCN(CC)CCS(=O)(=O)CCNc1ccnc2cc(Cl)ccc12 | -49.2% (active) |
| CC[C@H](C)[C@H]1NC(=O)[C@@H]([C@H](O)C(C)C)NC(=O)[C@@H](C)N(C)C(=O)[C@H](C)N(C)C(=O)[C@H](CC(C)C)NC(=O)[C@H](CC(C)C)N(C)C(=O)[C@H](C)N(C)C1=O | -5.6% (active) |
| COC(=O)[C@@H](CCCCNC(=O)[C@]12CCC(C)(C)C[C@@H]1C1=CC[C@@H]3[C@@]4(C)C/C(=C/c5ccco5)C(=O)C(C)(C)[C@@H]4CC[C@@]3(C)[C@]1(C)CC2)NC(=O)[C@]12CCC(C)(C)C[C@@H]1C1=CC[C@@H]3[C@@]4(C)C/C(=C/c5ccco5)C(=O)C(C)(C)[C@@H]4CC[C@@]3(C)[C@]1(C)CC2 | 109% |
| O=C1NC(=O)[C@@H](c2cn3c4c(cccc24)CCC3)[C@@H]1c1c[nH]c2ccccc12 | -0.826% (active) |
| CC[C@H](C)C(=O)O[C@H]1CCC=C2C=C[C@H](C)[C@H](CC[C@@H]3CC=CC(=O)O3)[C@H]21 | 85% |
| C=C1C(=O)O[C@H]2[C@H]1CC/C(COC(=O)NCc1cc(OC)cc(OC)c1)=C\CC[C@@]1(C)O[C@@H]21 | 10.2% |
| NS(=O)(=O)c1ccc(-n2nc(-c3ccc(Cl)cc3)c3ccccc3c2=O)cc1 | 104% |
| CCCCCCCC[Si](OCC)(OCC)OCC | 97.5% |
| COc1cccc(/C=C(/C)c2ccc3cccc(OC)c3[o+]2)c1O | 95.9% |

Reference: PubChem BioAssay (NCI)
